Shown are actives, neighbours in structure and some others; about 1.1% of the full set was active somewhere.
Apoferritin bind – qHTS Assay for Identification of Novel General Anesthetics; Ferritin light chain (Equus caballus), P02791; Potency, µM (top dose mostly 77.5 µM), most hits filed as inhibitors; 350,000 compounds, 0.074% hits; AID 485281, 2010; apoferritin/1-aminoanthracene competitive binding, fluorescence; also: nearly all actives have a fitted effect of over 20% in size
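Apoferritin-based anesthetic binding model; compound displacement of fluorescent 1-AMA measured as endpoint fluorescence after 10 minutes at room temperature, scaled to free-ligand and complex controls.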
GRP78 ERSR act – qHTS for Inducers of the Endoplasmic Reticulum Stress Response (ERSR) in Human Glioma: qHTS; U87-MG GRP78 promoter luciferase reporter, 16 h; Potency, µM, most hits filed as activators; 420,000 compounds, 0.02% hits; AID 602332, 2012; also: series mostly up to about 76 µM; nearly all actives have a fitted effect of over 35% in size
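Stably transfected U87-MG glioma cells carrying a GRP78-based luciferase sensor; 16 h compound incubation. Luminescence end-point read 10 min after Bright-Glo addition at room temperature.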
BCR signal inh – qHTS Assay to Find Inhibitors of Chronic Active B-Cell Receptor Signaling | ABC-DLBCL IkBa-CBG/CBR reporter, luminescence ratio, 4 h | Potency, µM (doses to about 46.1 µM), hits mostly inhibitors | 340,000 compounds, 0.05% hits | AID 493014, 2011; active = well fitted inhibition curve with a large enough effect in the signal ratio, with a control signal flat, not every such curve was filed as active; inconclusive = small, poorly fitted or top-dose-only effect, or effect the other way, or a change in a side signal; the % refers to the signal ratio
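TMD8 human ABC-DLBCL cells with doxycycline-inducible IκBα–green luciferase fusion and unfused red luciferase, in 0.5% FBS medium; compounds up to 46 uM, 4 h at 37C. Green/red luminescence ratio, filter-overlap corrected, fitted to concentration-response curves.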
12-LOX inh – Primary qHTS assay for inhibitors of human arachidonate 12S-lipoxygenase (ALOX12): Round 2; purified 12hLO, xylenol orange hydroperoxide absorbance; 580,000 compounds, 1.1% hits; Polyunsaturated fatty acid lipoxygenase ALOX12 (Homo sapiens), P18054; Potency, µM (top dose mostly 108 µM), hits mostly inhibitors
Target sequence (P18054 whole entry, looked up): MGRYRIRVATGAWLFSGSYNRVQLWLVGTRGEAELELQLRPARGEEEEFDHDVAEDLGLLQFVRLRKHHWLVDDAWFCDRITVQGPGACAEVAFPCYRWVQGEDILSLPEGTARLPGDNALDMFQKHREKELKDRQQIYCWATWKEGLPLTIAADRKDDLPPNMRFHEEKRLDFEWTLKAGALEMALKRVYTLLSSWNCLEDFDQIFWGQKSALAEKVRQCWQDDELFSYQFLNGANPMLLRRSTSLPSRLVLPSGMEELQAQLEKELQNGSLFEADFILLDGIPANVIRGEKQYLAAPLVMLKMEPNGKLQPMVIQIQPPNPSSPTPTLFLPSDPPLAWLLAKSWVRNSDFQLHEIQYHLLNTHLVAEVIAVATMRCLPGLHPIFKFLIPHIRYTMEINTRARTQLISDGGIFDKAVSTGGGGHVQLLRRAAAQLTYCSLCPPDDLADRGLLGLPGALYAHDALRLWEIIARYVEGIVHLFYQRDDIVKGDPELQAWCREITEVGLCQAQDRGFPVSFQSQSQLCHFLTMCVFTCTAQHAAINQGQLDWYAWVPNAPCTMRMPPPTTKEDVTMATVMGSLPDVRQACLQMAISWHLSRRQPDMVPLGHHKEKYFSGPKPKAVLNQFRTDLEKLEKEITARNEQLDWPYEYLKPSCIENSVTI
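Purified human 12hLO at 150 nM in 25 mM Hepes, 0.01% Triton X-100, pH 7.0, preincubated 15 min at room temperature with compound. Reaction started with 40 uM arachidonic acid, 30 min at room temperature. Hydroperoxide measured by Fe-xylenol orange, 573/405 nm absorbance ratio.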
Numbers stand for hits; . = inactive; ? = inconclusive; / = no result given; ! = repeats disagree; [ ] = another dose, or the depositor's remark. Unless noted, calls follow the shape of the dose curve; as a rule, active = well fitted curve in the direction sought with a large enough effect; inconclusive = small, poorly fitted or top-dose-only effect, or another doubt; inactive = no such curve, though single readings can be large; an effect the other way counts as inactive or inconclusive.

SMILES	Apoferritin bind	GRP78 ERSR act	BCR signal inh	12-LOX inh
S=c1[nH]nc(-c2ccc(Br)o2)n1Cc1ccccc1	.	.	?	1.6µM
Cc1oc2cc(O)ccc2c(=O)c1-c1nc2ccccc2s1	/	/	/	.
COc1ccc(/C=C(\C#N)C(=O)Nc2ccccn2)cc1	.	.	?	.
Cc1cc(C)c(O)c(CN(C)Cc2cc(Cl)cc(Cl)c2O)c1	/	.	/	40µM
Cc1ccc2cccc(NC(=O)C(C)(C)Oc3ccc(Cl)cc3)c2n1	/	/	/	.
O=C(C=C(O)c1ccc(Cl)cc1)C(=O)NNC(=O)C(O)(c1ccccc1)c1ccccc1	/	.	/	14µM
CCn1c(SCC(=O)Nc2ccc(C)cc2)nc(O)cc1=O	.	.	.	.
Nc1[nH]c(C(=O)c2ccccc2)c(-c2ccc(Br)cc2)c1C(=O)c1cccs1	/	/	/	39.8µM
Clc1ccc(-c2cnc3n2C[C@H](CNCc2cccnc2)OC3)cc1	/	/	/	.
Cc1cc(C)c2c(CN3CCN(Cc4ccccc4)CC3)cc(=O)oc2c1	.	.	.	14µM!
O=C(O)c1ccc(NC2(C(=O)O)CCCC2)cc1	/	.	/	14.1µM
O=C(NCC(Cl)c1ccc2ccccc2c1)c1c(F)cccc1F (configuration not stated)	.	.	?	35.5µM
COc1cccc2cc(-c3csc(-c4ccccc4)n3)c(=O)oc12	/	/	/	.
COc1ccccc1CNc1nc(-c2ccc(N(C)C)cc2)nc2ccccc12	.	.	/	28µM
COc1ccc2cc(C(=O)OC(C)C(N)=O)c(C)nc2c1 (configuration not stated)	/	/	/	.
Clc1cc(Cl)cc(NC2CNC2)c1	/	/	/	.[12.5 µM]
Cc1nn(C)c(C)c1CNCc1ccnc(N2CCOCC2)c1	/	/	/	11µM
C=CCn1c(-c2cccn(Cc3ccc(Cl)cc3Cl)c2=O)n[nH]c1=S	.	.	.	45µM
CC(=O)N1N=C(c2ccc(C)cc2)CC1c1ccco1 (configuration not stated)	.	.	?	.
c1ccc(-c2csc(NC3CCCCC3)n2)cc1	?	.	.	?
COc1ccc(-c2noc(CNC(=O)CCc3c(C)c4ccc(OC)cc4oc3=O)n2)cc1	/	/	/	.
COc1cc(CNCCc2ccc(S(N)(=O)=O)cc2)ccc1OCc1ccc(Cl)cc1	?	.	.	39.8µM
CC(NNC(=O)C(O)(c1ccccc1)c1ccccc1)c1ccccc1 (configuration not stated)	/	/	/	.
Cc1ccc(C2CC(=O)C3=C(C2)OC(N)=C(C#N)C3c2ccc(Cl)c(Cl)c2)cc1 (configuration not stated)	/	/	/	40µM
CC1=NN(c2ccc(C(=O)OC(C)C)cc2)C(=O)/C1=C\C=C\c1ccco1	?	.	.	?
SMILES	Apoferritin bind	GRP78 ERSR act	BCR signal inh	12-LOX inh
O=C(/C=C/c1ccco1)OCc1nnc(-c2ccc(Cl)cc2)o1	?	.	.	45µM
CCOC(=O)c1ccc(/C=C2/C=C(c3ccccc3)N(c3ccc(Cl)c(C(=O)O)c3)C2=O)cc1	.	.	.	45µM
Cc1nn(C)c(C)c1CC(=O)Nc1nc(C(C)C)cs1	/	/	/	.
O=C(CCn1nc(-c2ccc(Cl)cc2)c2ccccc2c1=O)NC1CCCCC1	/	/	/	.
Cc1cccc(N2CCN(c3ccc(C(=O)O)cc3NC(=O)c3cccc(Cl)c3)CC2C)c1 (configuration not stated)	.	.	/	44.7µM
COc1cccc(NC(=O)CN(C)C(=O)c2cc(-c3ccco3)nc3ccccc23)c1	/	.	.	?
CC(O)(CS(=O)(=O)Cc1ccc(Cl)cc1)C(=O)Nc1cccc(C(F)(F)F)c1 (configuration not stated)	.	.	?	3.2µM
CC1=C(O)C(=O)CO1	/	/	/	25µM
CN(C)CCNC(=O)c1nc2nc(-c3ccccc3)c(-c3ccc(O)c(F)c3)cc2n1C	/	/	/	.
CCN1CCN(Cc2c(OC)ccc3ccccc23)CC1	.	.	?	.
CS(=O)(=O)c1ccc(OCC2(CNS(=O)(=O)c3ccc(Cl)cc3)C[C@@H](O)[C@@H](O)C2)cc1 (some centres not stated)	/	/	/	79µM
Clc1ccc(-c2cnc3n2C[C@H](CNCc2ccc4c(c2)OCO4)OC3)cc1	/	/	/	39.8µM
O=C(Nc1ccc(Cl)cc1C(F)(F)F)c1cccc(Cl)c1Cl	/	/	/	.
Cc1ccc(C(=O)c2cc([N+](=O)[O-])ccc2N2CCCCC2)cc1	.	.	23.1µM	.
COc1cc(/C=C2\SC(=O)N(c3ccccc3Cl)C2=O)cc([N+](=O)[O-])c1O	18µM	.	?	?
Cc1ccc(NC(=O)COC(=O)CSC(=S)N2CCOCC2)cc1C	5.6µM	.	.	.

Source: PubChem (National Center for Advancing Translational Sciences (NCATS))
